Tau fibril FP: qHTS for Inhibitors of Tau Fibril Formation, Fluorescence Polarization | K18 P301L tau heparin fibrillization, Alexa594 FP, 6 h | Potency, µM (top dose mostly 57.7 µM), usual class: inhibitors | 280,000 compounds, 0.39% hits | AID 1468, 2008; note: nearly all actives have a fitted effect of over 55% in size
Target sequence (P10636 561-689 P618L limits assumed): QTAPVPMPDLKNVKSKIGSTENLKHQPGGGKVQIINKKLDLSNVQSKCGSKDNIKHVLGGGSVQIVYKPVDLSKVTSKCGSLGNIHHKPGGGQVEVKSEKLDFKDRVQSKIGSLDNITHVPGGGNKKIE
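Recombinant K18 P301L […], labeled with Alexa 594 at 0.24 uM over 15 uM unlabeled; heparin inducer 20 uM final; 37 C, 6 hr; FP endpoint.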
FBPA coupling cs: qHTS Assay for Inhibitors of Fructose-1,6-bisphosphate Aldolase from Giardia Lamblia: Coupling assay counterscreen | coupling enzyme system counterscreen, AmpLite Red fluorescence | activity change, negative = inhibition, % at 58.2 µM, hits read low | 290,000 compounds, 0.67% hits | AID 2472, 2010; in the data active = activity change below about -30%
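Coupling enzymes only (glyceraldehyde-3-phosphate) + compound, at 57.5 uM final, 10 min RT; add substrate/coupling/AmpLite Red mix, 20 min RT; fluorescence ex 525/em 598 nm. Actives flag coupling-system interference.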
Tau fluor cs: Counterscreen qHTS for Inhibitors of Tau Fibril Formation, Fluorescence Polarization; Potency, µM (series often up to 57.7 µM); 280,000 compounds, 0.93% hits; tau K18 P301L Alexa594 fluorescence, heparin fibrillization; AID 1463, 2008; note: nearly all actives have a fitted effect of over 55% in size
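Human K18 P301L tau (15 uM unlabeled plus 0.24 uM Alexa 594-labeled, final) in 100 mM sodium acetate pH 7 was mixed with compound and 20 uM heparin and incubated 6 hr at 37 C.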
USP1 inh: Inhibitors of USP1/UAF1: Primary Screen; Ubiquitin carboxyl-terminal hydrolase 1 (Homo sapiens), O94782; recombinant USP1/UAF1, Ub-Rhodamine cleavage fluorescence; Potency, µM (titrated, usually from 57.1 µM), hits mostly inhibitors; 390,000 compounds, 0.23% hits; AID 743255, 2014; note: nearly all actives have a fitted effect of over 60% in size
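USP1/UAF1 complex (1 nM) preincubated 15 min at room temperature with compound, then Ub-Rho substrate (150 nM final) added. Kinetic fluorescence at 480/540 nm over 6 reads at 60 s intervals; 50 mM HEPES pH 7.8, 0.5 mM EDTA, 0.1 mg/ml BSA, 1 mM TCEP, 0.01% Tween-20.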
Tau ThT inhib: qHTS for Inhibitors of Tau Fibril Formation, Thioflavin T Binding | Microtubule-associated protein tau (Homo sapiens), P10636 | recombinant tau K18 P301L, heparin-induced fibrillization, ThT fluorescence | Potency, µM (titrated, usually from 57.4 µM), actives largely listed as inhibitors | 270,000 compounds, 2.1% hits; note: nearly all actives have a fitted effect of over 55% in size
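ThT emission at 510 nm, taken 1 hr after adding 30 uM dye, quantifies aggregates formed when 20 uM heparin acts on human tau K18 P301L for 6 hr at 37 C.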
Numbers stand for hits; – = inactive; ? = inconclusive; · = not tested or not shown; [ ] = dose if it differs, or a comment. Hits are enriched below; roughly 2.3% of the tested compounds scored in any of these assays. Unless noted, calls come from the whole dose curve; as a rule, active = well fitted curve in the direction sought with a large enough effect; inconclusive = small, poorly fitted or top-dose-only effect, or another doubt; inactive = no such curve, though single readings can be large; an effect the other way counts as inactive or inconclusive.

SMILES | Tau fibril FP | FBPA coupling cs | Tau fluor cs | USP1 inh | Tau ThT inhib
COc1cc(C)c(CNc2cccc(C)c2)cc1C | – | – | – | – | –
Cc1ccc(NC(=O)CNc2ccc(Cl)c(Cl)c2)cc1S(=O)(=O)N(C)C | – | – | 16µM[quencher] | – | –
CCOc1ccc(NC(=O)Cn2c(=O)oc3cc(S(=O)(=O)N4CCC(C)CC4)ccc32)cc1 | – | · | – | – | –
COc1ccc(NC(=O)CSc2nc(-c3cccc(C)c3)[nH]c2-c2ccccc2)cc1OC | – | · | 8.91µM[quencher] | – | ?
O=C(OCn1ncc(Cl)c(Cl)c1=O)c1ccc(C(F)(F)F)cc1 | – | – | – | ? | 32µM
Nc1cc(-c2ccc(Cl)cc2)nn1S(=O)(=O)c1cccc2nsnc12 | – | – | 17.8µM[quencher] | – | ?
CC(=O)N1CCN(c2ccc(NC(=O)/C=C/c3ccccc3)cc2)CC1 | – | – | – | – | 2.51µM
Cc1ccc(CNC(=O)c2nn(C)c(C)c2[N+](=O)[O-])cc1 | – | – | – | – | –
CC(C)(C)c1ccc(CNc2cc(N3CCOCC3)ccc2[N+](=O)[O-])cc1 | 28µM | – | 4µM[quencher] | – | 7.1µM
Nc1ccc2c(c1)N1CCN=C1S2 | – | – | – | – | –
O=[N+]([O-])c1ccc(N2CCCC2)cc1N1CCCC1 | – | – | – | – | 18µM
CO/N=C/c1ccc(Sc2ccccc2)c([N+](=O)[O-])c1 | – | – | ? | – | ?
CCCOC(=O)c1ccc(Oc2c(-c3ccc(OC)cc3O)n[nH]c2C)cc1 | ? | – | 10µM[quencher] | – | –
CN(C)/N=C/C=C1\CC/C(=C\c2ccc(Br)cc2)C1=O | – | – | ? | ? | 0.89µM
Cc1ccc(NC(=O)C2CCCN(c3cnccn3)C2)cc1Cl (stereo not drawn) | – | · | – | – | –
Cc1ccc(Cl)cc1N1CCN(C(=O)c2cc(S(=O)(=O)N3CCCCC3)cn2C)CC1 | – | · | – | – | –
CN1CCO/C1=C(\C(Cl)=C(Cl)Cl)[N+](=O)[O-] | – | – | – | – | –
Nc1c[n+](N2CCOCC2)no1 | ? | – | – | · | 7.1µM
CC1CCCC2(C1)NC(=S)N(c1ccccc1)N2 (stereo not drawn) | – | – | – | – | ?
CCOC(=O)c1c(NC(=O)c2ccccc2C(=O)O)sc2c1CCCC2 | · | – | · | – | ·
CCC(=O)N1CCc2cc(Br)cc(S(=O)(=O)CCC(=O)NCCc3cccc(C)c3)c21 | – | · | – | – | –
O=C(Nc1cccc(Cl)c1)c1ccc(NCCCN2CCOCC2)c([N+](=O)[O-])c1 | – | – | ? | – | 14µM
CC(C)(C)NS(=O)(=O)c1ccc2[nH]c3c(c2c1)CCCCC3 | · | – | · | – | ·
OCC(O)C(O)C(O)C(O)C1NCCS1 (stereo not drawn) | ? | – | – | – | 20µM
COc1ccccc1CNC(=O)c1ccc2c(c1)CCN2S(=O)(=O)c1ccc(Cl)cc1 | – | · | – | – | –
O=C(NCCc1ccccc1)C1(c2cccs2)CCOCC1 | – | · | – | – | –
COCCNC(=O)CSc1nc2ccc(N3CCOCC3)cc2c(=O)n1Cc1ccc(OC)cc1 | – | -38.9 | ? | – | ?
COc1cc(C2CC(=O)N3CN(Cc4ccco4)CSC3=C2C#N)ccc1OCc1ccccc1 (stereo not drawn) | ? | – | ? | ? | 20µM
CCN(Cc1ccccc1)c1ccc(N=Nc2nn(C)c(C)c2[N+](=O)[O-])cc1 | ? | – | ? | – | 10µM
